According to PubChem BioAssay AID588342 (National Center for Advancing Translational Sciences (NCATS), 2011):
The whole screen tested about 360,000 compounds, of which about 25,000 (6.9%) were called active. About 9% were inconclusive and are not listed. What follows is part of a selection rich in actives, with near analogues and random picks from the rest. Values without a mark were called inactive. Calls come from the whole dose curve; as a rule, active = well fitted inhibition curve with a large enough effect; inconclusive = small, poorly fitted or top-dose-only effect; inactive = flat fitted curve, though single readings scatter.

Target: Luciferin 4-monooxygenase (Photinus pyralis) (UniProt P08659)
Experiment: qHTS profiling assay for firefly luciferase inhibitor/activator using purifed enzyme and Km concentrations of substrates (counterscreen for miR-21 project); note: nearly all actives have a fitted effect of over 55% in size;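 for activity change, negative = inhibition: plate controls were vehicle for no effect and reference inhibitor for full effect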
Details: purified FLuc, luminescence inhibition; series mostly up to 57.5 µM; activity change, negative = inhibition: at the top concentration
Text: MLPCN Grant: 1 R21 NS059478-01 (miR-21 grant) Assay Provider: NCGC NCGC Assay Overview: Firefly (Photinus pyralis) luciferase is one of the most commonly used transcriptional reporters for a number of reasons. It is considered one of the more dynamically responsive reporters -that is, responsive to changes in reporter transcription - as it requires no post-translational modifications and is enzymatically active directly after protein synthesis (Wood, 1998). Additionally, the half-life of the luciferase protein is short relative to other reporter-gene products (Wood, 1995). Whereas reporters with long half-lives potentially allow for increased signal due to accumulation of reporter-gene product, once accumulated in the cell, dynamic changes in reporter-gene expression may be difficult to detect(Fan and Wood, 2007; Almond et al., 2004). It has been shown that wild-type P. pyralis luciferase has a half-life of approximately […] hours in mammalian cells (Thompson et al., 1991). Firefly luciferase reporter-gene assays are also generally considered one of the most sensitive assay types (Wood, 1995; Wood, 1998). Although light produced in a bioluminescence reaction is of lower intensity than that produced during fluorescence emission, this is offset by little to no background light inherent to luminescent assays. Thus the luciferase reporter can be expressed at much lower levels than fluorescent proteins while still providing robust signal. # However, it was initially observed, in 1991, by Thompson et al., that compounds that resemble the substrates of firefly luciferase (FLuc) can act as competitive inhibitors of the enzyme, and that these compounds, upon interaction with luciferase in the cell, can actually stabilize the protein and increase its half-life. Accumulated intracellular FLuc protein can be measured as an increase in luminescence signal, upon addition of detection reagents (which contain high concentrations of FLuc substrates) commonly used in high-throughput screening. In cell-based reporter gene assays that use FLuc as the reporter gene to quantitate the potential influence of a given compound against the target biology, this apparent increase in luminescence can mistakenly be interpreted as identification of a compound that is active against the target of interest. This is the case for the miR-21 FLuc reporter gene assay used to identify inhibitors of the miR-21 pathway (PubChem AID 2289) - compounds of interest will inhibit miR-21 biogenesis/expression or activity, and are identified by causing an increase in luminescence, due to increased FLuc translation. However, FLuc inhibitory compounds that stabilize the FLuc protein will give an identical read-out, making it difficult to distinguish compounds that are active against the target from those active against FLuc. Previous profiling work to determine the prevalence of compounds that affect FLuc enzymatic activity (PubChem AID 411) identified that ~3% of the MLSMR library (then at ~72K) inhibited FLuc. […] Since the MLSMR had grown to ~350K compounds, and since it was expected that a significant percentage of compounds found active in the miR-21 FLuc assay would be FLuc inhibitors, the library was screened for activity against FLuc using a biochemical assay of purified FLuc and KM concentrations of FLuc substrates (D-luciferin and ATP).
NCGC Assay Protocol Summary: Reagents: 50mM Tris acetate, pH 7.5; 10mM Mg acetate; 10uM D-luciferin (Sigma #L9504); 10uM ATP; 0.01% Tween-20; 0.05% BSA; 10nM P. pyralis luciferase (Sigma #L9506) Control compounds used were two known firefly luciferase inhibitors (compounds (2) and (5) in Auld et al., 2010), and DMSO. […]

Chain of Luciferin 4-monooxygenase (Photinus pyralis) (P08659 whole entry, looked up): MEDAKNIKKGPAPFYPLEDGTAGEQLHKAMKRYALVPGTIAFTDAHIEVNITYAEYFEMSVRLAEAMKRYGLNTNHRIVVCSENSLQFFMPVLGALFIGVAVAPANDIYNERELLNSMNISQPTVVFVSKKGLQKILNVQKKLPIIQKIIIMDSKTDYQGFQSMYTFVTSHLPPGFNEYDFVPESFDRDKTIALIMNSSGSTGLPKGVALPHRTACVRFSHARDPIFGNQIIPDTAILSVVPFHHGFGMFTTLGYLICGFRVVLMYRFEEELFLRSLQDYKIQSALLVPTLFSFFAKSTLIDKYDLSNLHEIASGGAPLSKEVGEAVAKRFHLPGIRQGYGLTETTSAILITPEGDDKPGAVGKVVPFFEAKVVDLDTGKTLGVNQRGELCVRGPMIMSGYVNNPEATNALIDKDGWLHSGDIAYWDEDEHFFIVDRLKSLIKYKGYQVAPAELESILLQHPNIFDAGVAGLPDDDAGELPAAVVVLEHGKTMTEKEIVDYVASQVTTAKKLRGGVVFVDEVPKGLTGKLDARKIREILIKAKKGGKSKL

Structure (SMILES)	activity change, negative = inhibition	Potency
COc1cccc(NC(=O)Nc2nnc(N3CCCCC3C)s2)c1 (stereo unspecified)		13.5 µM (active)
Cc1cc(C)cc(-n2c(SCC(=O)NCC3CCCO3)nc3c([nH]c4ccccc43)c2=O)c1 (stereo unspecified)	-0.071%	
Cn1c2ccccc2c(=O)c2c(=O)n(Cc3ccco3)c(COc3ccccc3)nc21	-6.43%	
CC(=O)c1sc(N2C(=O)c3oc4ccccc4c(=O)c3C2c2ccc(C)cc2)nc1C (stereo unspecified)	4.04%	
CCOc1ccc(C(=O)Nc2ccc(CN3CCOCC3)cc2)cc1Cl		7.57 µM (active)
COc1cccc2[nH]c(C(=O)NCCc3ccccc3)cc12		23.9 µM (active)
COc1ccc(C(=O)N/N=C(\C)CC(=O)Nc2ccc(Cl)cn2)cc1	-14.9%	
Cc1ccc(-c2nnc(SCc3ccccc3C)o2)cc1		10.7 µM (active)
CC1CCN(C(=O)c2ccc3c(=O)n4c(nc3c2)CCCCC4)CC1	2.48%	
Cc1ccc2nc(-c3ccc(Br)cc3)cn2c1		0.0849 µM (active)
Cc1cc(C)cc(NC(=S)NCCc2c[nH]c3ccccc23)c1	-0.441%	
COc1ccccc1C(=O)NCCn1cc(SCc2ccccc2Cl)c2ccccc21	-1.75%	
COc1ccccc1C(=O)NC(=O)COC(=O)C1CC1		9.53 µM (active)
C/C(=N\NC(=S)Nc1ccc(C)cc1)c1cc2ccccc2o1		12 µM (active)
CC(=O)O[C@H]1c2ccccc2-c2ccccc2[C@@H]1OC(C)=O	0.976%	
COc1cccc2cc(-c3nc(Cl)c4c5c(sc4n3)CC(C)CC5)c(=O)oc12 (stereo unspecified)	-13.3%	
CCN(CC)S(=O)(=O)c1ccc(-c2cn3ccc(C)cc3n2)cc1		2.39 µM (active)
Cc1ccc(-c2nn3c(=O)cc(CN4CCN(S(=O)(=O)c5ccc(Cl)cc5)CC4)nc3s2)cc1	-1.26%	
Cc1ccc(S(=O)(=O)NCCC(=O)NCc2ccc(Cl)cc2)cc1C	1.46%	
CCOC(=O)c1cn(CC)c2cc(F)c(F)cc2c1=O	5.04%	
Brc1cccc(-c2nnc3n2CCC3)c1	1.44%	
O=C(Nc1nncs1)c1cccc(S(=O)(=O)N2CCCCC2)c1	-1.04%	
CCC(=O)N1CCc2cc(Br)cc(S(=O)(=O)CCC(=O)NCCc3ccc(OC)c(OC)c3)c21	-1.48%	
CCc1ccc(NC(=O)c2cnc3c(-c4ccccc4)c(C)nn3c2C)cc1	-4.43%	
CCC(=O)c1cc(F)ccc1OCC(=O)Nc1ccc2c(c1)OCCO2	-1.51%	
Cc1onc(-c2ccccc2)c1C(=O)Nc1ccccc1C#N	9.37%	

Structure (SMILES)	activity change, negative = inhibition	Potency
COc1ccc(S(=O)(=O)n2nc(C)c(S(=O)(=O)N3CCCCCC3)c2C)cc1	4.77%	
CCc1cc(C(c2ccccc2OC)N2CCOCC2)c(NC(=O)c2ccccc2)s1 (stereo unspecified)	-1.35%	
Cc1ccccc1-c1cc(C(=O)NCc2cccs2)n(CC2CC(c3cccnc3)=NO2)n1 (stereo unspecified)	-1.1%	
O=C(N/N=C/c1c(Cl)[nH]c2ccccc12)c1sc2ccccc2c1Cl		19 µM (active)
CC(=O)Nc1ccc(NC(=O)CSc2nnc(C3CC3)n2-c2ccccc2)cc1	1.21%	
CC(=O)Nc1ccc2nc(SCCOc3cc(C)cc(C)c3)sc2c1	-7.29%	
COc1ccccc1N1CC(O)=C(c2nc3ccccc3s2)C1=N	-8.44%	
O=C(NCc1ccccc1CN1CCCC1)C1CCN(S(=O)(=O)c2ccc(Cl)cc2)CC1	-0.436%	
Cc1cc(=O)oc2cc(NC(=O)C(C)Oc3ccccc3)ccc12 (stereo unspecified)	-4.58%	
CCOc1cc(/C=C2\SC(N3CCCCC3)=NC2=O)ccc1O		10.7 µM (active)
C/C(=N/NC(=O)c1ccn(C)n1)c1ccncc1	-5.86%	
O=C(COC(=O)CNC(=O)c1ccccc1F)NCC(F)(F)F	-1.88%	
COc1cc(-c2cc3n(C)c(C)c(CCC(=O)Nc4ccc(F)cc4)c(=O)n3n2)cc(OC)c1OC	3.74%	
COc1ccc(NC(=O)c2cnc(Nc3ccc(C)c(Cl)c3)c3ccccc23)cc1OC	-0.0929%	
Cc1ccccc1OCC(=O)Nc1c(C(=O)Nc2ccccc2F)oc2ccccc12	0.53%	
COCCNc1ncnc2c1c(-c1ccccc1)cn2-c1ccc(C)c(Cl)c1	-12.8%	
O=C(/C=C/c1ccc2c(c1)OCO2)NCc1cn2cc(Cl)ccc2n1	-17.4%	
Nc1nc(-c2sc3nc4c(cc3c2N)CCCC4)nc(N2CCOCC2)n1		0.675 µM (active)
c1ccc2c(c1)C(=NC1CCCCC1)NC2=NC1CCCCC1	1.79%	
CCOc1ccc(N(Cc2ccccc2)C(=O)c2nc(SCC)ncc2Cl)cc1	-9.15%	
COc1ccc(/C=C(\C#N)C(=O)OCC(=O)N(C)C2CCS(=O)(=O)C2)cc1 (stereo unspecified)	-1.11%	
CCCC[C@]12Cc3cc(OC)c(OC)cc3C(O1)C1=C(CC3(CCCCC3)OC1=O)O2	-0.0926% [at 11.5 µM]	
CNc1nc2c(C)cccn2c(=O)c1C=Nc1ccc(OC)cc1		12 µM (active)
COc1ccccc1CNc1nccn(-c2ccc(F)cc2)c1=O	-2.26%	
COc1ccc(/C=N/N(C)C2=NS(=O)(=O)c3ccccc32)cc1OC	-2.58%	
